# Source: the supplement of paper PMC8728848
# Shown is part of a subset that was picked to be rich in the strongest signals.
# B1: PX9961H-bth-557-24-557 (Bacteroides thetaiotaomicron) (protein)
# chain: EETRTEVEKKNYMNNAEEAKDVLLGVYRTNTLDAMYGYYLSILFNLGTDISQVEGSGNENFRIIPTNSFPTTQSEVQQTWAALYTGIYRANDFLERISNKIGSYTTTDKKLATLYIAEARALRGMFYFELVRRFGNVVLMTSTQMSNQNPATYVQSAPEKVYEYIEDDLLYACDILPYATDDQYRESNDYRFSKGAALGLLTKVYATWAGYPVKDESKWEAAAKTARILVESGKHGLLKDYEQLWKNTCNGTWDPTESLIEISFYSPTVSGNSDPVGRIGKWNGVKTTAIAGVRGSCAANVKVVHTFVLDWREDVSDIRRDLSIANYQYTDTKKSLWVAGASDTDESAAEKDADPTKAQKNKQNYTPAKWDIQKYVTTNSFINNDKSNVNWYFLRYADVLLLYAEALNEWKHGPDAEAYNAINAVRRRGYGNPSNTSACDLPQGLDETSFREAVRKERSYELSFEGHRRQDLIRWGIYYKTVQATAKELGYWWEGTGSPNYSVATYTEEGKHELFPIPQRDMDLCIQFNQNPKW
# Tests used:
# Assay in all cases: glycan array binding signal (z-score within array); higher = stronger binding
# Details in all cases: glycan notation: IUPAC condensed, linker removed
# [1] = target: Gal(b1-4)GlcNAc(b1-3)Gal(b1-4)GlcNAc(b1-3)Gal(b1-4)GlcNAc(b1-3)Gal(b1-4)GlcNAc(b1-3)Gal(b1-4)GlcNAc(b1-2)[Gal(b1-4)GlcNAc(b1-3)Gal(b1-4)GlcNAc(b1-3)Gal(b1-4)GlcNAc(b1-3)Gal(b1-4)GlcNAc(b1-3)Gal(b1-4)GlcNAc(b1-6)]Man(a1-6)[Gal(b1-4)GlcNAc(b1-3)Gal(b1-4)GlcNAc(b1-3)Gal(b1-4)GlcNAc(b1-3)Gal(b1-4)GlcNAc(b1-3)Gal(b1-4)GlcNAc(b1-2)Man(a1-3)]Man(b1-4)GlcNAc(b1-4)[Fuc(a1-6)]GlcNAc
# Summary of the method: (§1)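 Glycan array data were curated from 3228 arrays in the Consortium for Functional Glycomics database and kept only where the protein sequence was available. Glycan names were converted to IUPAC-condensed notation, and columns mapping to the same glycan were averaged. The binding signal is a within-array Z-score, averaged across arrays of the same protein sequence at different concentrations or buffers and across linkers. Negative Z-scores can be read as non-binding.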
# Gal6S(b1-4)GlcNAc = target: Gal6S(b1-4)GlcNAc
# Summary of the method: as §1
# GalNAc(b1-3)GlcNAc = target: GalNAc(b1-3)GlcNAc
# Summary of the method: as §1
# Glc(a1-6)Glc(a1-6)Glc = target: Glc(a1-6)Glc(a1-6)Glc
# Summary of the method: as §1
# GlcA(b1-3)Gal = target: GlcA(b1-3)Gal
# Summary of the method: as §1
# [2] = target: GlcNAc(b1-3)Gal(b1-4)GlcNAc(b1-3)Gal(b1-4)GlcNAc(b1-3)Gal(b1-4)GlcNAc(b1-2)Man(a1-3)[GlcNAc(b1-3)Gal(b1-4)GlcNAc(b1-3)Gal(b1-4)GlcNAc(b1-3)Gal(b1-4)GlcNAc(b1-2)Man(a1-6)]Man(b1-4)GlcNAc(b1-4)GlcNAc
# Summary of the method: as §1
# Kdn(a2-3)Gal(b1-4)Glc = target: Kdn(a2-3)Gal(b1-4)Glc
# Summary of the method: as §1
# Man(a1-6)Man = target: Man(a1-6)Man
# Summary of the method: as §1
# Man(b1-4)GlcNAc = target: Man(b1-4)GlcNAc
# Summary of the method: as §1
# [3] = target: Neu5Ac(a2-3)Gal(b1-3)GalNAc
# Summary of the method: as §1
# [4] = target: Neu5Ac(a2-3)Gal(b1-3)[Neu5Ac(a2-6)]GalNAc
# Summary of the method: as §1
# [5] = target: Neu5Ac(a2-3)Gal(b1-3)]Neu5Ac(a2-3)Gal(b1-4)]GlcNAc
# Summary of the method: as §1
# [6] = target: Neu5Ac(a2-3)Gal(b1-4)GlcNAc(b1-2)Man(a1-3)[Neu5Ac(a2-3)Gal(b1-4)GlcNAc(b1-2)Man(a1-6)]Man(b1-4)GlcNAc(b1-4)GlcNAc
# Summary of the method: as §1
# [7] = target: Neu5Ac(a2-3)Gal6S(b1-4)GlcNAc
# Summary of the method: as §1
# [8] = target: Neu5Ac(a2-3)[GalNAc(b1-4)]Gal(b1-4)GlcNAc
# Summary of the method: as §1
# [9] = target: Neu5Ac(a2-6)Gal(b1-4)GlcNAc(b1-3)Gal(b1-3)GlcNAc
# Summary of the method: as §1
# [10] = target: Neu5Ac(a2-6)Gal(b1-4)GlcNAc(b1-3)Gal(b1-4)GlcNAc(b1-2)Man(a1-3)[Neu5Ac(a2-6)Gal(b1-4)GlcNAc(b1-3)Gal(b1-4)GlcNAc(b1-2)Man(a1-6)]GalNAc
# Summary of the method: as §1
# [11] = target: Neu5Ac(a2-6)Gal(b1-4)GlcNAc(b1-3)Gal(b1-4)GlcNAc(b1-3)GalNAc
# Summary of the method: as §1
# [12] = target: Neu5Ac(a2-8)Neu5Gc(a2-3)Gal(b1-4)GlcNAc
# Summary of the method: as §1
# Neu5Gc(a2-3)Gal(b1-4)Glc = target: Neu5Gc(a2-3)Gal(b1-4)Glc
# Summary of the method: as §1
# [13] = target: Neu5Gc(a2-3)Gal(b1-4)[Fuc(a1-3)]GlcNAc
# Summary of the method: as §1
# [14] = target: Neu5Gc(b2-6)Gal(b1-4)GlcNAc
# Summary of the method: as §1
binder,measurement,setting,value
B1,glycan array binding signal (z-score),[1],4.46
same,glycan array binding signal (z-score),Gal6S(b1-4)GlcNAc,-0.033
same,glycan array binding signal (z-score),GalNAc(b1-3)GlcNAc,-0.542
same,glycan array binding signal (z-score),Glc(a1-6)Glc(a1-6)Glc,-0.402
same,glycan array binding signal (z-score),GlcA(b1-3)Gal,-0.564
same,glycan array binding signal (z-score),[2],-0.299
same,glycan array binding signal (z-score),Kdn(a2-3)Gal(b1-4)Glc,-0.397
same,glycan array binding signal (z-score),Man(a1-6)Man,-0.064
same,glycan array binding signal (z-score),Man(b1-4)GlcNAc,-0.424
same,glycan array binding signal (z-score),[3],-0.207
same,glycan array binding signal (z-score),[4],-0.299
same,glycan array binding signal (z-score),[5],-0.127
same,glycan array binding signal (z-score),[6],-0.412
same,glycan array binding signal (z-score),[7],-0.532
same,glycan array binding signal (z-score),[8],-0.571
same,glycan array binding signal (z-score),[9],-0.166
same,glycan array binding signal (z-score),[10],0.218
same,glycan array binding signal (z-score),[11],-0.503
same,glycan array binding signal (z-score),[12],7.98
same,glycan array binding signal (z-score),Neu5Gc(a2-3)Gal(b1-4)Glc,-0.062
same,glycan array binding signal (z-score),[13],-0.313
same,glycan array binding signal (z-score),[14],-0.202
